# About 240 (18%) of roughly 1,300 compounds were called active. Roughly 8% stayed inconclusive and do not appear here. Not all results are given here. Potency and affinity values are given separately. Unmarked numbers belong to inactive results. How the calls were made is not given here.
# Experiment: HepG2 cell cytotoxicity, dose response, cytotoxicity control, cherry-picked samples (AID 1159577);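 further: 0% = neutral control wells and -100% = positive control wells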
# Conditions: HepG2 cytotoxicity counterscreen, plate reader; series mostly up to 19.5 µM; activity change, negative = cytotoxicity: at the top concentration
row,SMILES,"activity change, negative = cytotoxicity"
1,COc1ccc2c3c(n(C)c2c1)[C@H](CO)N(C(=O)C1CC1)CC31CN(C(=O)C2CCOCC2)C1,-8.82% [at 21 µM]
2,COc1ccc2c3c([nH]c2c1)[C@@H](CO)N(C(=O)C1CCCCC1)CC31CCN(Cc2nccs2)CC1,2.26%
3,COc1ccc2c3c(n(C)c2c1)[C@@H](CO)N(C(=O)C1CC1)CC31CCN(C(=O)Nc2cccc(F)c2)CC1,8.54%
4,COc1ccc2c3c([nH]c2c1)[C@H](CO)N(C(=O)C1CCCCC1)CC31CCN(Cc2nccs2)CC1,40.4%
5,O=C(C[C@@H]1C[C@H]2c3cc(NS(=O)(=O)c4ccc(F)cc4)ccc3O[C@H]2[C@H](CO)O1)N1CCc2ccccc2C1,2.2%
6,COc1cccc(CN2[C@@H](CO)[C@H](c3ccccc3)C23CN(C(=O)C2CCOCC2)C3)c1,-7.26%
7,CN(C)c1ccc2c(c1)[C@H]1C[C@H](CC(=O)NCc3ccc(Oc4ccccc4)cc3)O[C@H](CO)[C@H]1O2,-25.6%
8,CCCC(=O)N1CCC2(CC1)CN(S(=O)(=O)c1ccc(C)cc1)[C@@H](CO)c1[nH]c3cc(OC)ccc3c12,-5.02%
9,C[C@H]1CN([C@@H](C)CO)C(=O)c2c(c3ccccc3n2C)-c2ccccc2CO[C@@H]1CN(C)C(=O)Nc1ccc(-c2ccccc2)cc1,16.4%
10,O=C(Nc1ccc(C(F)(F)F)cc1)N1[C@@H]2CNC[C@H]1C2c1ccc(/C=C/c2ccccc2)cc1 (some centres not stated),3.2% [at 21 µM]
11,O=S(=O)(Cc1ccccc1)N1[C@H](CO)[C@@H](c2ccccc2)C12CN(CCC(F)(F)F)C2,10.8% [at 21 µM]
12,CC(C)(C)[S@@](=O)N1Cc2cc(C(=O)NCCN3CCCCC3)nc(-c3cccc(-c4cccc(C#N)c4)c3)c2[C@H]1CCO,13.2%
13,COc1ccc(C#Cc2ccc3c(c2)[C@H]2[C@H](CCN2C(=O)C2CCC2)[C@@H](CO)N3)cc1,5.22%
14,CN(C)CC(=O)N1[C@H](CO)[C@H](c2ccc(C#CC3CCCCC3)cc2)[C@@H]1C#N,-13.4%
15,C[C@@H]1CN([C@H](C)CO)C(=O)c2cccc(NS(=O)(=O)c3ccccc3)c2O[C@H]1CN(C)Cc1ccc(-c2ccccc2)cc1,9%
16,N#Cc1ccc(-c2ccc([C@@H]3[C@@H]4CN(C(=O)Nc5ccc6c(c5)OCO6)C[C@H]3N4)cc2)cc1,16.2% [at 21 µM]
17,O=C(c1ccc(F)cc1)N1CC(=O)N2[C@H](CO)[C@@H](c3ccc(/C=C/c4ccccc4)cc3)[C@@H]2C1,-4.72%
18,O=C(C[C@H]1CC[C@@H]2[C@H](COC[C@@H](O)CN2C(=O)Nc2ccc3c(c2)OCO3)O1)N1CCN(c2ccccc2)CC1,-4.46%
19,C/C=C/c1ccc([C@@H]2[C@H](CO)N(CC3CC3)C23CN(C(=O)c2ccc4c(c2)OCO4)C3)cc1,0.389%
20,CN(C)C(=O)c1cccc(-c2ccc3c(c2)[C@H]2[C@H](CCN2C(=O)C2CC2)[C@@H](CO)N3)c1,-3.67%
21,C/C=C/c1ccc([C@@H]2[C@H](CO)N(CC3CCCC3)C23CN(C(=O)CC2CC2)C3)cc1,3.95%
22,CCC(=O)N1CCC2(CC1)CN(S(=O)(=O)c1ccccc1)[C@@H](CO)c1[nH]c3cc(OC)ccc3c12,9.94%
23,N#C[C@@H]1[C@H](c2ccccc2-c2cccc(F)c2)[C@H](CO)N1C(=O)C1CCCC1,10.2%
24,C[C@H](CO)N1C[C@H](C)[C@H](CN(C)S(=O)(=O)c2cccs2)OCc2ccccc2-c2c(n(C)c3ccccc23)C1=O,23.9%

row,SMILES,"activity change, negative = cytotoxicity"
1,C[C@@H]1CN([C@@H](C)CO)C(=O)c2cc(C#Cc3ccccc3)cnc2O[C@H]1CN(C)C(=O)CN(C)C,15.6%
2,C[C@@H]1CN([C@H](C)CO)C(=O)c2cc(C#CCc3ccccc3)cnc2O[C@H]1CN(C)C(=O)C1CCC1,27.8%
3,C[C@H](CO)N1C[C@H](C)[C@H](CN(C)C(=O)C2CCCCC2)Oc2ncc(C#Cc3cccc(F)c3)cc2C1=O,12.7%
4,COc1cccc(C#Cc2cnc3c(c2)C(=O)N([C@H](C)CO)C[C@H](C)[C@@H](CN(C)C(=O)C2CCCCC2)O3)c1,13.6%
5,COc1cccc(C#Cc2cnc3c(c2)C(=O)N([C@@H](C)CO)C[C@H](C)[C@@H](CN(C)C(=O)C2CCCCC2)O3)c1,-0.176%
6,C[C@@H]1CN([C@@H](C)CO)C(=O)c2cc(C#Cc3ccccc3)cnc2O[C@H]1CN(C)C(=O)CCN1CCCCC1,-30.7%
7,C[C@@H]1CN([C@H](C)CO)C(=O)c2cc(C#Cc3cccc(F)c3)cnc2O[C@@H]1CN(C)C(=O)C1CCCCC1,14.4%
8,C[C@H]1CN([C@@H](C)CO)C(=O)c2cc(C#Cc3cccc(F)c3)cnc2O[C@@H]1CN(C)C(=O)C1CCCCC1,13.3%
9,COCC(=O)Nc1ccc2c(c1)OC[C@H](C)N(Cc1ccncc1)C[C@H](C)[C@@H](OC)CN(C)C2=O,7.21%
10,C[C@H](CO)N1C[C@H](C)[C@H](CN(C)C(=O)C2CC2)Oc2cc(C#Cc3ccccc3)ccc2S1(=O)=O,-10.6%
11,C[C@@H]1CN([C@@H](C)CO)C(=O)c2c(c3ccccc3n2C)-c2ccccc2CO[C@H]1CN(C)Cc1cccc(C(=O)Nc2ccccc2N)c1,0.959%
12,CO[C@H]1CN(C)C(=O)c2ccc(NS(=O)(=O)CC(F)(F)F)cc2OC[C@@H](C)N(Cc2nccs2)C[C@H]1C,23.1%
13,COc1ccccc1-c1cccc(-c2nc(C(=O)Nc3nccs3)cc3c2[C@H](CCO)N(C(C)=O)C3)c1,3.78%
14,C[C@@H]1CN([C@@H](C)CO)C(=O)c2ccccc2-c2ccccc2CO[C@H]1CN(C)C(=O)Nc1cccc(Cl)c1Cl,16.1%
15,COc1ccc(CN2C[C@@H](C)[C@H](OC)CN(C)C(=O)c3cc(NC(=O)c4nc5ccccc5s4)ccc3OC[C@H]2C)cc1,-2.5% [at 21 µM]
16,CCCN(C)C[C@H]1Oc2ncc(C#Cc3ccccc3OC)cc2C(=O)N([C@H](C)CO)C[C@H]1C,-14.8%
17,CCCN(C)C[C@H]1Oc2ncc(C#Cc3ccc(F)cc3)cc2C(=O)N([C@@H](C)CO)C[C@H]1C,-9.44%
18,COc1cccc(NC(=O)N2[C@@H](CO)[C@@H](c3ccccc3)[C@@H]2CNC(C)C)c1,0.63%
19,C[C@@H]1CN([C@@H](C)CO)C(=O)c2cccc(NC(=O)Nc3ccccc3)c2O[C@@H]1CN(C)C(=O)Nc1ccccc1,-10.5%
20,COc1ccc2c3c([nH]c2c1)[C@H](CO)N(C(=O)Nc1ccc(F)cc1)CC31CCN(S(=O)(=O)c2cccc(F)c2)CC1,-1.31%
21,COc1ccc2c3c([nH]c2c1)[C@H](CO)N(C(=O)Nc1ccc(F)cc1)CC31CCN(C(=O)c2ccccn2)CC1,16.5%
22,COc1ccc2c3c([nH]c2c1)[C@H](CO)N(C(=O)Nc1ccc(F)cc1)CC31CCN(Cc2cc(-c3ccccc3)on2)CC1,-22.1%
23,COc1ccc2c3c([nH]c2c1)[C@@H](CO)N(C(=O)Nc1cccc(F)c1)CC31CN(CC2CCOCC2)C1,-16.3%
